Screening data (PubChem BioAssay)
A selection: hits, their analogues and other compounds. The true share with any hit is near 12%.
JMJD2A Tudor = qHTS Assay for Inhibitors of JMJD2A-Tudor Domain; AlphaScreen JMJD2A-Tudor / H3K4me3 peptide binding; Potency, µM (series often up to 114 µM), most hits filed as inhibitors; actives 4.4% (n = 390,000); AID 504339, 2011; note: nearly all actives have a fitted effect of over 50% in size
PLK1 PBD block = qHTS for Inhibitors of PLK1-PDB (polo-like kinase 1 - polo-box domain): Primary Screen; Plk1 PBD binding of FITC phosphopeptide, fluorescence polarization; Potency, µM, actives largely listed as inhibitors; actives 2.8% (n = 360,000); note: series mostly up to about 57 µM; nearly all actives have a fitted effect of over 65% in size
G9a block = qHTS Assay for Inhibitors of Histone Lysine Methyltransferase G9a | Histone-lysine N-methyltransferase EHMT2 (Homo sapiens), Q96KQ7 | G9a H3K9 monomethylation, AlphaScreen, 2 h | Potency, µM (doses to about 102 µM), most hits filed as inhibitors | actives 8.8% (n = 350,000); note: nearly all actives have a fitted effect of over 75% in size
Target sequence (Q96KQ7 913-1193 limits assumed): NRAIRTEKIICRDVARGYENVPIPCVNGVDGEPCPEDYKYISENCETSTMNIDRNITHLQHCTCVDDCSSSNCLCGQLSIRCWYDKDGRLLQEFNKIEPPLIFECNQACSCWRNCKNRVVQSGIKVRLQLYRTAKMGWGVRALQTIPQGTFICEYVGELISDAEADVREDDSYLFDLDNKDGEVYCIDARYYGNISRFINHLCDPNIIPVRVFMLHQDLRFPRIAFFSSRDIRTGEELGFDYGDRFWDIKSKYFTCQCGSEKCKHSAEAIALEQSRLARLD
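Methyltransferase reactions run at room temperature for 2 h (20 nM enzyme, 500 nM biotin-H3K9 peptide, 20 uM SAM) after a 15 min compound preincubation; product detected by AlphaScreen beads and anti-H3K9me1 antibody.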
BAZ2B block = qHTS Assay for Inhibitors of BAZ2B | actives 4.4% (n = 360,000) | Potency, µM (series often up to 114 µM), actives largely listed as inhibitors | AlphaScreen BAZ2B-H3K14Ac peptide displacement; note: nearly all actives have a fitted effect of over 60% in size
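BAZ2B (50 nM) with biotin-H3(5-23)K14Ac peptide (50 nM) in PBS pH 7.4, 0.01% Tween-20, preformed 30 min, then compound 30 min at room temperature; top concentration 110uM. AlphaScreen streptavidin donor/nickel chelate acceptor beads (10 ug/mL final), 20 min dark, signal read.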
HP1b binding inh = HTS for Inhibitors of HP1-beta Chromodomain Interactions with Methylated Histone Tails; actives 0.56% (n = 390,000); Potency, µM (series often up to 114 µM), actives largely listed as inhibitors; AlphaScreen HP1-beta / biotin-H3K9me3 peptide binding; note: nearly all actives have a fitted effect of over 70% in size
Target sequence (P83916 whole entry, looked up): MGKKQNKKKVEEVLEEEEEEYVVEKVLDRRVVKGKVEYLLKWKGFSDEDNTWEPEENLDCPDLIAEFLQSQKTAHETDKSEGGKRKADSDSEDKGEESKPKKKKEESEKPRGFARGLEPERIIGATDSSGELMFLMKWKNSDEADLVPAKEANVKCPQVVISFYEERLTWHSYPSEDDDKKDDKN
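Compound inhibition of the preformed complex between 50 nM HP1-beta and 50 nM biotinylated H3K9me3 peptide was read by AlphaScreen. Buffer was PBS pH 7.4 with 0.01% Tween-20. Incubations ran 30 min at room temperature, with 10 ug/mL donor/acceptor beads.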
Sfp inh = qHTS Assay for Inhibitors of Bacillus subtilis Sfp phosphopantetheinyl transferase (PPTase); 4'-phosphopantetheinyl transferase ffp (Bacillus subtilis), Q9F4F7; Potency, µM, usual class: inhibitors; Biochemical Sfp PPTase activity, qHTS; actives 3.5% (n = 310,000);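 note: the enzyme is Sfp with the accession as filed and its product quenches rhodamine fluorescence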
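Fluorescence-quenching assay: 15 nM Sfp-PPTase preincubated 15 min at room temperature with compound, then 5 uM rhodamine-CoA and 12.5 uM BHQ-2-labelled YbbR peptide added. Fluorescence (ex 525/em 598 nm) read at start and after 30 min; difference gives rate.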
Each line names hits and unclear results; the compound was inactive in the other large screens; ! = repeats disagree. Calls come from the whole dose curve; as a rule, active = well fitted curve in the direction sought with a large enough effect; inconclusive = small, poorly fitted or top-dose-only effect, or another doubt; inactive = no such curve, though single readings can be large; an effect the other way counts as inactive or inconclusive.

CCc1c(C)sc(NC(=O)c2cc(-c3ccc(OC)c(OC)c3)on2)c1C#N	G9a block 7.9µM, HP1b binding inh inconclusive
Nc1ccc2c(c1)OC1(CCCCC1)O2	JMJD2A Tudor 56µM, BAZ2B block inconclusive, HP1b binding inh inconclusive
CN(CCCNC(=O)c1cc2c(Cl)nc3ccccc3c2s1)Cc1ccccc1	JMJD2A Tudor inconclusive, G9a block inconclusive, BAZ2B block inconclusive, Sfp inh 79µM
CCc1ccc(NCc2cc3ccc(OC)cc3n(CC(=O)Nc3ccccc3C)c2=O)cc1	none (no result: PLK1 PBD block, Sfp inh)
CC(C)c1ccc(NC(=S)Nc2ccc3cn[nH]c3c2)cc1	G9a block 79µM, BAZ2B block inconclusive
CNC(=O)CN1C(=O)c2cccc3cccc1c23	none
COc1ccccc1NC(=O)CSc1ccc(-c2ccco2)nn1	G9a block inconclusive, BAZ2B block inconclusive, Sfp inh 45µM
OCCCNC(=S)Nc1ccc2nccnc2c1	none (no result: G9a block)
O=c1[nH]c(CN2CCc3ccccc3C2)nc2ccccc12	G9a block inconclusive
CCOC(=O)c1sc(N/N=C/c2cccc(C)c2)nc1C	none
CN(C)CCCN(Cc1ccccc1)C(=S)Nc1cccc(C(F)(F)F)c1	G9a block 71µM
O=C(N/N=C/c1cc2c(cc1Br)OCO2)c1cc2ccccc2o1	G9a block 39.8µM
CCSc1nnc([C@@H]2CCCN2C(=O)OC(C)(C)C)o1	G9a block 50µM
CCOc1cc(/C=C2\NC(=S)N(C)C2=O)ccc1OCc1ccc(C(=O)O)cc1	JMJD2A Tudor inconclusive, PLK1 PBD block inconclusive, G9a block inconclusive, BAZ2B block 71µM
Cc1ccc(C(=O)N2CCN(c3cccc(C)c3C)CC2)o1	G9a block 71µM
Cc1ccccc1C1=Nn2c(nnc2-c2ccco2)SC1	G9a block 28µM, Sfp inh inconclusive
Cc1ccc2nc(-c3ccc(Cl)cc3)cc(C(=O)OCC(=O)c3ccccc3)c2c1	none (no result: PLK1 PBD block, Sfp inh)
Cc1nn(C)c(C)c1N1C(=O)c2cccc3c(Br)ccc(c23)C1=O	G9a block inconclusive, Sfp inh inconclusive
CCc1nc2nc(C)c(NS(=O)(=O)c3cccs3)c(=O)n2[nH]1	G9a block inconclusive
COc1cc2c(cc1OC)[C@@H]1O[C@](c3ccsc3)(C2)Oc2cc(C)n(-c3ccccc3)c(=O)c21	none (no result: JMJD2A Tudor, PLK1 PBD block, HP1b binding inh)
COc1ccc(CCNC(=O)c2cccc(-n3c(C)nc4cccnc43)c2)cc1OC	none (no result: PLK1 PBD block, Sfp inh)
COc1cc(Nc2cc(C)nc3ncnn23)cc(OC)c1OC	G9a block 45µM
COC(=O)c1sccc1NC(=S)Nc1cc(C)cc(C)c1	none
CC1CCN(c2ccc(/C=N/n3nnnc3N)cc2[N+](=O)[O-])CC1	BAZ2B block inconclusive
COCCCNC(=O)c1ccc2c3c(onc13)-c1ccccc1C2=O	JMJD2A Tudor 50µM, PLK1 PBD block 5.3µM, BAZ2B block 20µM, HP1b binding inh inconclusive, Sfp inh 56µM (no result: G9a block)
COc1ccc2cc(OCC(=O)NNC(=O)Nc3ccc(F)cc3)ccc2c1	none (no result: G9a block)
CCOC(=O)C(=O)N1CCN(c2cc3c(cc2[N+](=O)[O-])n(C)c(=O)n3C)CC1	BAZ2B block 50.1µM
COC(=O)c1c(-c2ccc(OC)cc2)oc2ccc(-c3ccc(OC)nc3)cc12	none
CN1CCN(c2ncc3nc(-c4cccc(C#N)c4)c(=O)n(C)c3n2)CC1	none (no result: JMJD2A Tudor, PLK1 PBD block, BAZ2B block, HP1b binding inh)
O=C(O)CSCc1cn2cc(Cl)ccc2n1	JMJD2A Tudor inconclusive, G9a block 50µM
O=C(OCC#CCSc1nnc(-c2cccc3ccccc23)o1)c1sccc1Cl	none (no result: PLK1 PBD block, G9a block, BAZ2B block, HP1b binding inh, Sfp inh)
COc1cccc(/C=C2/NC(=O)N(CC(=O)Nc3ccc(C)cc3)C2=O)c1OCc1cccc(C(=O)O)c1	JMJD2A Tudor inconclusive, PLK1 PBD block inconclusive, G9a block inconclusive, BAZ2B block 25µM, HP1b binding inh inconclusive, Sfp inh inconclusive
Cn1cc(S(=O)(=O)c2ccccc2)c(=O)c2cc(F)c(N3CCN(c4ccc(F)cc4)CC3)cc21	none (no result: PLK1 PBD block, Sfp inh)
N/C(=N\NC(=O)c1ccccc1)c1cc2ccccc2oc1=O	JMJD2A Tudor inconclusive, PLK1 PBD block 21.2µM
CC(=O)Nc1nnc(SCC(=O)NCC2CCCO2)s1 (centres undefined)	G9a block inconclusive
CC1(C)C2CCC1(C)C(OC(=O)C[n+]1ccccc1N)C2 (centres undefined)	none
Cc1cc(C)c2c(-n3cccc3)c(C(=O)NNS(=O)(=O)c3ccc(Br)cc3)sc2n1	JMJD2A Tudor 56µM, PLK1 PBD block inconclusive, G9a block inconclusive, BAZ2B block inconclusive
CC(=O)N1CC23C=CC(CC2CC12CCCCCC2)O3 (centres undefined)	PLK1 PBD block 8.4µM
CCc1ccc(-c2csc(NC(=O)Oc3ccccc3)n2)cc1	PLK1 PBD block inconclusive, G9a block 44.7µM
C#CCOCCOCCOCCNc1nc(N2CCN(C(=O)CCCCCCCCCCNC(=O)[C@H]([C@@H](C)CC)n3cc(CCCCCN)nn3)CC2)nc(N2CCN(C(=O)CCCCCCCCCCNC(=O)[C@H](CCCCN)n3cc(CCCC(=O)O)nn3)CC2)n1	JMJD2A Tudor inconclusive, BAZ2B block inconclusive (no result: Sfp inh)
COc1ccc(Br)cc1/C=N/N1CCN(Cc2ccccc2)CC1	JMJD2A Tudor 39.8µM, G9a block inconclusive, BAZ2B block 28.2µM, HP1b binding inh inconclusive
Cc1ccccc1NCC(=O)N/N=C\C=C\c1cccc([N+](=O)[O-])c1	JMJD2A Tudor 50.1µM, G9a block inconclusive, BAZ2B block inconclusive
COc1cc2c(cc1OC)CN(C(=O)CN1CCN(S(=O)(=O)c3ccc(C)c(C)c3)CC1)CC2	none
c1ccc(OCc2nn3c(Cn4nnc5ccccc54)nnc3s2)cc1	JMJD2A Tudor inconclusive, PLK1 PBD block 11.9µM, G9a block 2.82µM, HP1b binding inh inconclusive, Sfp inh 12.6µM
C=CCSC1=N/C(=C\c2cc(OCC)c(OC(C)=O)c([N+](=O)[O-])c2)C(=O)S1	JMJD2A Tudor 18µM, G9a block 13µM, BAZ2B block 35µM, HP1b binding inh 28µM, Sfp inh 56µM
Cc1ccc(NC(=O)CCC(=O)NNS(=O)(=O)c2ccccc2)c(C)c1	PLK1 PBD block 6.7µM, G9a block 50.1µM
C=CCSc1nc2sc3c(c2c(=O)n1CC)CCc1ccccc1-3	JMJD2A Tudor inconclusive, PLK1 PBD block 3µM, G9a block inconclusive, HP1b binding inh inconclusive, Sfp inh 1.8µM
Cc1ccc(N=Nc2c(O)[nH]c3ccc(F)cc23)cc1	G9a block 20µM, Sfp inh inconclusive
CCC1(c2ccc(OC)cc2)NC(=O)N(C)C1=O (centres undefined)	none (no result: JMJD2A Tudor, PLK1 PBD block, G9a block, BAZ2B block, HP1b binding inh)
COc1ccc(OC)c(NC(=O)C2CCCCC2C(=O)O)c1 (centres undefined)	none
Cc1nc(NC(=O)c2ccccc2)sc1-c1csc(Nc2cccc(F)c2)n1	G9a block 45µM, BAZ2B block inconclusive (no result: JMJD2A Tudor, PLK1 PBD block, HP1b binding inh)
CCOC(=O)C1(C)CCCN(C(=O)c2ccc(C#N)cc2)C1 (centres undefined)	none (no result: JMJD2A Tudor, G9a block, BAZ2B block, HP1b binding inh, Sfp inh)
